# Reference: PubChem BioAssay (NCI)
# Values joined by “and” are separate entries in the source; they are usually repeats but may differ in a detail not shown here. Equal values may be shown once. This is part of a sample that, as a whole, favours compounds with a hit. Of some 79,000 tested, about 15% had one in any assay. A number with no mark means an inactive call. Active and inactive are the calls of the source. Cut-off read from the data, not from the text of the source: active = growth inhibition above about 70%; inactive = the rest. Where a SMILES comes first, the peptide text is derived from it.
# Experiments:
# [1] = NCI Yeast Anticancer Drug Screen. Data for the rad50 strain (AID 155);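 note: 0% = growth of vehicle-only cultures of the same strain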; settings: S. cerevisiae rad50 strain growth inhibition, hits give high values; at 50.0 µM unless noted
# In short: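 Genetically altered yeast (DNA repair pathway); compound treatment; growth inhibition vs vehicle ctrl.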
# [2] = NCI Yeast Anticancer Drug Screen. Data for the mec2-1 strain (AID 157); settings: S. cerevisiae mec2-1 strain, hits give high values; at 50.0 µM unless noted
# In short: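 Growth inhibition is read against vehicle-treated controls after compound exposure of the mec2-1 yeast strain, which is defective in DNA damage repair or cell cycle control.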
# [3] = NCI Yeast Anticancer Drug Screen. Data for the sgs1 mgt1 strain (AID 161);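 note: 0% = growth of cultures given vehicle only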; settings: S. cerevisiae sgs1 mgt1 strain, hits give high values; at 50.0 µM unless noted
# In short: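 Growth of a repair-deficient yeast mutant was monitored after compound treatment and expressed as inhibition relative to vehicle-treated cultures.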
# [4] = NCI Yeast Anticancer Drug Screen. Data for the cln2 rad14 strain (AID 165);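 note: 0% = growth equal to vehicle treated cultures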; settings: S. cerevisiae cln2 rad14 strain, hits give high values; at 50.0 µM unless noted
# In short: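 Growth inhibition, relative to vehicle-treated controls, is the read-out. The test organism is a yeast strain with defined genetic alterations, cln2 rad14.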
# [5] = NCI Yeast Anticancer Drug Screen. Data for the bub3 strain (AID 167); settings: S. cerevisiae bub3 mutant strain, hits give high values; at 50.0 µM unless noted
# In short: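 Yeast carrying a defined mutation is treated with each compound, and growth is compared with that of vehicle-exposed cells to give inhibition.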
# [6] = NCI Yeast Anticancer Drug Screen. Data for the mlh1 rad18 strain (AID 175); settings: S. cerevisiae mlh1 rad18 strain growth inhibition, hits give high values; at 50.0 µM unless noted
# In short: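 Cells of a genetically altered yeast strain, deficient in DNA damage repair, were treated with compound. Their growth was then compared with that of vehicle-treated cultures to give inhibition.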
SMILES,growth inhibition [1],growth inhibition [2],growth inhibition [3],growth inhibition [4],growth inhibition [5],growth inhibition [6]
Cc1cccc(NC(=O)N(C(C)C)C(C)C)c1,-16.4%,-38.2%,-3.55%,2.8%,5.8%,-27.6%
C#CCOC(=O)c1ccccc1,1.15%,-5.15%,0.6%,-24.2%,3.5%,0%
Cn1cnc2ncnc(Cl)c21,1.85%,-3.45%,9.8%,-19.1%,-52.1%,-26.9%
Cc1cc(OC(=O)c2c(-c3c(Cl)cccc3Cl)noc2C)n(-c2ccc(NC(=O)c3c(-c4c(Cl)cccc4Cl)noc3C)cc2)n1,36.8%,24.8%,19.7%,13%,28.1%,25.9%
Fc1cccc(C(Nc2nncs2)Nc2nncs2)c1F,5.5%,8.95%,29.8%,-1.2%,5.15%,28.2%
CN(C1=CC(=O)c2ccccc2C1=O)C1CCCCC1,14.1%,49.5%,37.4%,-7.05%,63%,42.2%
COc1ccc(-n2c(N)c(C#N)[nH]c2=O)cc1,-8.7%,-36.1%,-14%,-11.8%,6.05%,-21.3%
COc1ccc(NS(=O)(=O)c2ccc(NC(CNC(C)S(=O)(=O)O)S(=O)(=O)O)cc2)cc1 (stereo not given),18.1%,5.75%,29.3%,52.5%,-0.85%,36.5%
CC(C)(C)c1ccncc1,8.45%,16.1%,-16.4%,-10.2%,5.15%,-4.65%
CC(=O)[CH-]C(=O)c1ccccc1.CC(=O)[CH-]C(=O)c1ccccc1.CC1(C)OCC(C2OC3OC(C)(C)OC3C2[O-])O1.CC1(C)OCC(C2OC3OC(C)(C)OC3C2[O-])O1.[Ti+4] (stereo not given),29.9%,5.65%,14.8%,14.9%,27.9%,20.2%
NC(=O)C(=CN1CC(=O)NC1=S)C(N)=O,-23.3%,-23.4%,-2.4%,9.85%,-9.05%,17.1%
C/C(N)=N\O,20.1%,4.1%,2.45%,9.85%,0.1%,1.65%
O=C(O)Cn1c(=O)[nH]c(=O)c2[nH]cnc21,4.6%,-26.4%,-0.3%,13.8%,-9.2%,-12%
CCC(=O)c1ccc(OC)cc1OC,-13.6%,1.25%,-4.8%,-2.05%,4.4%,-20.1%
CCOC(=O)c1c(-c2ccc([N+](=O)[O-])cc2)c(C=O)n(-c2ccccc2)c1C,4.2%,-5.45%,-0.55%,-21.8%,36.9%,6.7%
C=C(COc1ccc(OC)cc1)C(C)(C)C,18.9%,13.3%,-17.4%,-14.4%,14.7%,-19.5%
CC12Nc3ccccc3N1C(=O)c1ccccc12 (stereo not given),15.7%,6.15%,-34.8%,1.95%,-1%,-0.5%
O=C(O)C1C2CC=CCC21 (stereo not given),13.4%,4.5%,11.8%,8.85%,12.2%,16.6%
COC(C(=O)Nc1ccc(C)cc1)(c1ccccc1)c1ccccc1,7.4%,7.45%,-7.55%,0.65%,12.9%,23.8%
O=c1oc(-c2ccc([N+](=O)[O-])cc2)nc2cc(Cl)ccc12,17.8%,9.15%,44.7%,8.85%,44.9%,18.6%

SMILES,growth inhibition [1],growth inhibition [2],growth inhibition [3],growth inhibition [4],growth inhibition [5],growth inhibition [6]
CCCCOC(=O)C1CN2C=CC=NC2=NC1(C(F)(F)F)C(F)(F)F (stereo not given),-16.1%,27%,6.6%,0.95%,3.35%,-43.1%
CCCCCCCCCCCCSCCSCCCCCCCCCCCC,9.85%,15.4%,4.9%,-26.8%,-29.4%,1.3%
CC1(CO)COC(C)(C)OC1,16.1%,5.85%,7.1%,29.2%,2.75%,13.6%
COc1cc2c(cc1OC)C(Cl)C(c1ccc(Br)cc1)=C2Cl (stereo not given),36.9%,67.3%,72.5% (active),48.3%,55.4%,32.8%
NC(Cc1ccccc1)C(=O)NC(Cc1ccccc1)C(=O)O (stereo not drawn) (H-Phe-Phe-OH; configuration not given here),19.6% and 11.1%,-0.8% and -19.4%,12.6% and -2.9%,-16.1% and -19.3%,6.2% and 4.05%,1.6% and 7.7%
CCOc1ccc2c(c1)S(=O)(=O)OC2=O,-11.1%,0.6%,7%,25.6%,5.2%,2.35%
Cc1ccc(OCC(=O)N2N=C(c3ccccc3)CC2(O)c2ccccc2)cc1 (stereo not given),-7.6%,-41.9%,-30.6%,-15.6%,0%,-24.2%
Cc1c2c(c(C)c3c1C(=O)c1cc4c(cc1C3=O)OCO4)OC(C)(C)O2,14.3%,0.35%,21.4%,8.95%,11.6%,23.1%
N.N.O=P([O-])([O-])C1(P(=O)([O-])[O-])CCCCCN1.[Pt+2],13.6%,22.4%,-5.05%,6.25%,23.7%,11.2%
Cc1ccc(NC(=O)CCCl)cc1,3.4%,-1.55%,2.05%,-19.1%,-0.5%,-14.3%
CC(NC(C#N)CC12CC3CC(CC(C3)C1)C2)c1ccccc1 (stereo not given),-11.8%,-11.4%,-11.6%,12.2%,6.75%,-30.6%
Cc1ccc(-c2cc(-c3ccccc3)c(C#N)c(=O)n2C2OC(CO)C(O)C(O)C2O)cc1 (stereo not given),-6.55%,-0.3%,2.25%,28.1%,8.65%,2.95%
Cc1cc(C(=O)O)c(C(=O)O)c(Cl)n1,-9.15%,-5%,0.45%,-12.9%,-16.9%,4.8%
Cc1cccc(NC(=O)c2ccc(Cl)cc2Cl)c1,9.1%,14.1%,6.8%,13.6%,21.3%,22.2%
COC(OC)C(C)=O,-13.1%,-19.8%,-18.9%,-16.9%,-15.5%,5.35%
COC(=O)C1=Nc2c(C)nn(-c3ccccc3)c2N=C(c2ccc([N+](=O)[O-])cc2)C1,-18.4%,0.6%,-0.55%,-67.1%,-34%,10.3%
CCOC(=O)C(C)NC(=O)NC12CC3CC(CC(F)(C3)C1)C2 (stereo not given),31.3%,10.6%,3.1%,6.35%,8.45%,-0.2%
COc1ccc(CC2c3cc(OC)c(OC)cc3CC[N+]2(C)C)cc1OC (stereo not given),-13.1%,-20.8%,1.6%,10.9%,-1.65%,-46.4%
CCN(CCN1CCCCC1)c1ccccn1,11%,1.3%,11.4%,-35.7%,7.45%,-10.9%
Nc1sc(=S)[nH]c1-c1ccccc1,20.1%,10.7%,-24.9%,-30.8%,-11%,11.1%
